Bioassay records deposited in PubChem by National Center for Advancing Translational Sciences (NCATS).
D2 PAM-1: human D2 receptor positive allosteric modulation; 360,000 tested, 0.23% active; AID 624464; potentiation, % (concentration not given with the values); DiscoveRx D2 beta-arrestin cells, luminescence, 90 min; 100% = 57 uM dopamine signal; in the data active = potentiation above about 50%; inconclusive = mostly about 30% to 49%
Target sequence (P14416 whole entry, looked up): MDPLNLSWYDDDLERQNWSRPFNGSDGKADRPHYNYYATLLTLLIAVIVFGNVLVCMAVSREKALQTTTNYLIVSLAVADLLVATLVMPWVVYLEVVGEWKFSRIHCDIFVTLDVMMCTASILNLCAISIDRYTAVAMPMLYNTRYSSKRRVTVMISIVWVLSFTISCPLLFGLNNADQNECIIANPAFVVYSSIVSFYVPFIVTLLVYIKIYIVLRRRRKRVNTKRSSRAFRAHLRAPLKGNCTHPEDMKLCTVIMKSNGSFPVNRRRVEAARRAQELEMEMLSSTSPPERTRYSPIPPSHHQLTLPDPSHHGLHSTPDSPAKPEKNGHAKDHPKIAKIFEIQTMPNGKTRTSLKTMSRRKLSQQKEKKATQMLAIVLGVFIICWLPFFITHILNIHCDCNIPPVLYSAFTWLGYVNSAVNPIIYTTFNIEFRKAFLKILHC
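PathHunter D2 cells, attached overnight at 37 deg C, received compound in DMSO plus dopamine at EC20 (50 nM final) for 90 min at 37 deg C. Beta-arrestin recruitment was read as luminescence after 1 h with detection reagent at ambient temperature.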
D2 ag-1: activates the human D2 dopamine receptor; HEK293 T-REx D2 cells, calcium flux agonist mode; activation, % at 2 µM; P14416; 340,000 tested, 0.53% active;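 active = activation over 3 SD above normal in the single-dose calcium agonist read, cut at about 30% in these data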
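Agonism scored from kinetic calcium signal (1 read/sec, 180 s) following compound pin transfer, after a 10 s baseline. Cells: HEK293 Trex line expressing inducible D2 receptor coupled to calcium, dye-loaded after overnight culture at 30 C.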
D2 ag-2: activates the human D2 dopamine receptor. 360,000 tested, 0.084% active. DiscoveRx PathHunter D2 beta-arrestin, luminescence, 90 min; 100% = 57 uM dopamine signal. activation, % (no concentration beside the values); in the data active = activation above about 40%; inconclusive = between about 15% and that limit
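Agonist mode: compounds alone added to overnight-plated D2 PathHunter cells for 90 min at 37 C, with 57 uM final dopamine (EC100) defining full response. Beta-arrestin recruitment detected by chemiluminescent reagent, read after 1 h at ambient temperature.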
D2 antag: antagonizes the human D2 dopamine receptor. 340,000 tested, 2% active. AID 485344. inhibition, % at 10 µM. HEK293 TREx D2 cells, calcium flux, dopamine EC80. P14416; in the data active = inhibition above about 30%; inactive = below that, where a call was filed
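Tetracycline-induced HEK293 TREx cells expressing D2 receptor forced-coupled to calcium signalling, loaded with no-wash calcium dye. Compounds added and calcium flux read 180 s, then dopamine added at EC80 and read a further 180 s.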
D2 PAM-2: positively modulates the human D2 dopamine receptor allosterically | P14416 | 340,000 tested, 0.34% active | HEK293 T-REx D2, calcium flux, EC20 dopamine potentiation | potentiation, % at 10 µM | AID 485347;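 active = potentiation over 3 SD above the plate norm, cut at about 30% in these data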
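Calcium flux readout, no-wash dye, 1 read/s. Inducible HEK293 Trex D2 line, overnight 30 C. Compound alone 180 s (agonist flags), then EC20 dopamine, another 180 s to score potentiation.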
Large screens that a line does not name were inactive; ! = a repeat was not active. An excerpt weighted towards active compounds, which were near 2.4% of everything screened.

O=C(NCCCNCCCNC(=O)c1ccccn1)c1ccccn1	D2 antag 74
CCOc1ccc(-c2c(C(=O)N/N=C/c3c[nH]c4ccccc34)nnn2-c2nonc2N)cc1	D2 ag-2 inconclusive
CC(=O)N1CCC2(CC1)OC(=O)C(C)=C2C(=O)Nc1cccc(Cl)c1C	none (no result: D2 PAM-1, D2 ag-2, D2 antag)
Cc1ccc(-c2csc(N3CCN(c4cc5c(cc4Cl)nc(-c4ccncc4)n5CCN4CCCCC4)CC3)n2)cc1	none
O=C(NC12CC3CC(CC(C3)C1)C2)C1CCCN1C(=O)NC1CCCCC1 (stereo unspecified)	none
C=CCNc1nc(C(=O)OCC(=O)Nc2ccccc2C(F)(F)F)cs1	none
O=C(CC(c1ccccc1)c1cc(Br)ccc1O)NCCN1CCOCC1 (stereo unspecified)	D2 antag 77
CC(=O)N1c2ccccc2C(C)CC12CCCCC2 (stereo unspecified)	none
CCOC(=O)N1CCC(NC(=O)Cc2ccccc2)CC1	none
Cc1oc(-c2ccccc2)cc1C(=O)NC1CCN(Cc2ccccc2)CC1	D2 antag 69.4
CCOC(=O)c1c(C)oc2ncnc(N3CCN(c4ccccc4F)CC3)c12	none (no result: D2 PAM-1, D2 ag-2, D2 antag)
COc1ccc(NC(=O)CSc2nc3c(c(=O)n2-c2ccc(F)cc2)SCC3)c(OC)c1	D2 antag 38
CN(c1cccc(NS(=O)(=O)c2cccs2)c1)S(C)(=O)=O	D2 PAM-2 30
COc1cc(CNc2ccc3[nH]c(=O)[nH]c3c2)cc(Br)c1OCc1ccccc1F	D2 PAM-2 43.6!
CCC(C)n1c(=O)c2sccc2n2c(CCCC(=O)Nc3ccc(F)cc3)nnc12 (stereo unspecified)	none (no result: D2 PAM-1, D2 ag-2, D2 antag)
Cc1oc(-c2cccc(C(F)(F)F)c2)nc1CN1CCC[C@H]1CO	D2 antag 70.3
COc1ccc(-n2c(=S)[nH]c3sc(-c4ccccc4)cc3c2=O)c(OC)c1	none
O=C(NC1CCN(Cc2cccc([N+](=O)[O-])c2)CC1)c1ccccc1	D2 antag 74.3
COc1cccc(C2C(=O)N(C3CCCCC3)CC(=O)N2CCc2ccc(OC)c(OC)c2)c1 (stereo unspecified)	none (no result: D2 PAM-1, D2 ag-2, D2 antag)
Cc1ccc(N2CCN(CC(O)COc3ccccc3)CC2)cc1 (stereo unspecified)	D2 antag 39
Cc1ccc(Cl)cc1NC(=O)CN1C(=O)NC(C)(C2CC2)C1=O (stereo unspecified)	none (no result: D2 ag-1, D2 antag, D2 PAM-2)
CCOc1ccccc1CNC(=O)CCCn1nc(C)c2sc3ccccc3c2c1=O	none (no result: D2 PAM-1, D2 ag-2, D2 antag)
O=[N+]([O-])c1cc([N+](=O)[O-])c(Oc2cc(F)ccc2F)cc1NN1CCCCC1	none
N#CCc1ccc(NC(=O)/C=C/c2ccc([N+](=O)[O-])o2)cc1	D2 antag 32
COc1cccc(NC(=O)COC(=O)/C=C/c2c(C)nn(-c3ccccc3)c2C)c1	none
CC(C)(C)C(=O)Nc1nc(-c2ccc3c(c2)OCO3)cs1	none
FC(F)Sc1ccc(NC(=S)NCC2CCCCC2)cc1	D2 antag 32
O=C(CSc1nnc(-c2ccccc2)o1)c1ccc2c(c1)OCCO2	none
CC(C)Cn1c(N)c(/C=N/NC(=O)c2ccc(Cl)cc2)c(=O)n(C)c1=O	none
Cc1ccccc1NC(=O)c1ccno1	D2 antag 31.7
Cc1oc(-c2ccccc2Cl)nc1CSc1nc2c(c(=O)[nH]1)CCC2	D2 antag 35
CCOc1cc(C=O)ccc1OCCSc1ccc(C)cc1	D2 antag 39.6
CN(C)c1ccc(/C=N/NC(=O)CNC(=O)c2ccc3c(c2)OCCO3)cc1	none
Nc1nnc(SCC(=O)Nc2nccs2)s1	none
CCCCCC(C)NC(=O)c1ccoc1C (stereo unspecified)	D2 antag 40
COc1cc(OC)c(OC)cc1CN1CCCC(C(=O)c2sccc2C)C1 (stereo unspecified)	none
O=C(Nc1cccc(F)c1)c1ccc(-c2ccccc2C(F)(F)F)o1	none (no result: D2 PAM-1, D2 ag-2)
O=C(COc1ccc(Cl)cc1Cl)NC(=O)NC1CCCC1	none
Cc1ccc(NC(=S)N(CCCN2CCCC(C)C2)Cc2ccco2)cc1C (stereo unspecified)	D2 antag 46 (no result: D2 ag-1)
Cn1cc(CN2CCN(c3ccc(Cl)cn3)CC2)c(-c2ccccc2F)n1	none
O=C(Nc1ccc2c(c1)OCO2)c1cc(-c2ccccc2Cl)on1	D2 antag 37.3
Cc1ccc(Cl)c(OCC(=O)Nc2ccc3c(c2)OCCO3)c1	none
CCCOC(=O)c1cc(-c2ccc(C=O)o2)ccc1Cl	D2 antag 31
O=C1CSC(c2cccnc2)N1Cc1cccnc1 (stereo unspecified)	none
CN(C)C(=O)c1ccc(N/C=C(\C=O)c2nc3ccccc3o2)cc1	none
CCN1CCN(c2ccc(S(=O)(=O)N3CCOCC3)cc2NC(=O)CCOc2ccccc2)CC1	D2 antag 32
CCCC(=O)N1CCCC(C(=O)c2cccc(OC(C)C)c2)C1 (stereo unspecified)	none (no result: D2 ag-1, D2 antag, D2 PAM-2)
O=C1C=CN(C2OC(CO)C(O)C2O)C(=O)C1 (stereo unspecified)	none (no result: D2 ag-1, D2 antag, D2 PAM-2)
CCN(CC)c1ccc(/C=C(/C#N)C(=O)NCc2ccccc2)o1	D2 ag-1 43
Cc1onc(C(=O)Nc2cccnc2Cl)c1[N+](=O)[O-]	none
COc1cc(OC)cc(C(=O)NC2CCN(CCCOc3ccccc3)CC2)c1	D2 antag 47
Cc1cc(Cl)ccc1OCCCC(=O)NCCCn1ccnc1	D2 antag 35.7
CCCOC(=O)Nc1ccc(C(N)=O)cc1	none
c1ccc(-c2nc3nonc3nc2-c2ccccc2)cc1	D2 PAM-1 74, D2 ag-2 inconclusive, D2 antag 41
COc1cc(OC)cc(C(=O)OCC(=O)Nc2ccc3[nH]c(=O)[nH]c3c2)c1	D2 antag 35.5
Cc1ccccc1-c1nc(CS(=O)(=O)CC(=O)Nc2cccc(C(F)(F)F)c2)c(C)o1	none (no result: D2 PAM-1, D2 ag-2, D2 antag)
COc1ccc(/C=C2\SC(=O)N(CCNC(=O)C3CC(=O)N(c4ccccc4)C3)C2=O)cc1 (stereo unspecified)	D2 PAM-2 37.3
CCN(Cc1ccccc1)C(=O)C1CCN(S(=O)(=O)c2ccc3c(c2)CCCN3C(C)=O)CC1	none (no result: D2 PAM-1, D2 ag-2, D2 antag)
c1ccc2c(c1)CCc1c-2nc2ccccc2c1N1CCOCC1	D2 antag 36.6
Cc1cc(C(=O)CSc2nnc(-c3ccccc3)o2)c(C)n1CC1COc2ccccc2O1 (stereo unspecified)	none
